Screening data from PubChem.
HT1080 IDH1KD tx: kills HT-1080 cells with IDH1 knockdown. HT-1080 IDH1 knockdown viability, ATP luminescence, 48 h. Potency, µM (doses to about 46.1 µM), inactives show top-dose activity, negative = toxicity, usual class: cytotoxic. actives 2% (n = 360,000). AID 686971;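 also: 0% = DMSO wells and -100% = cell-free medium wells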
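CellTiter-Glo luminescence after 48 h compound exposure at 37 degrees C of IDH1-knockdown HT-1080 cells in 5% FBS RPMI. %Activity scaled between DMSO wells and cell-free media wells, with curves fitted and assigned curve classes.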
MCF10A rerep: DNA re-replication induction in MCF 10a cells; MCF 10A DNA re-replication, Hoechst nuclear intensity, 48 h; actives 2.9% (n = 350,000); Potency, µM (highest dose often 46.1 µM), for the others: at the top dose activity, positive = re-replication, most hits filed as activators; AID 624296; also: % of control where 0% means no effect; nearly all actives have a fitted effect of over 50% in size
HT1080NT lethal: kills 2HG-producing HT-1080-NT fibrosarcoma cells; HT-1080-NT fibrosarcoma viability, CellTiter-Glo ATP luminescence, 48 h; Potency, µM (titrated, usually from 46.1 µM), for the others: top-dose activity, negative = less viability, most hits filed as cytotoxic; actives 1.6% (n = 360,000);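 also: NT is the 2HG producing partner of a matched IDH1 knockdown line; 0% = DMSO-treated cells and -100% = media-only wells without cells; nearly all actives have a fitted effect of over 55% in size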
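HT-1080-NT fibrosarcoma cells (2HG-overproducing), 750 cells/well in RPMI with 5% FBS, dosed after 2 h and incubated 48 h at 37C. CellTiter-Glo luminescence normalized to DMSO and no-cell wells; concentration-response curves fitted and classed.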
SW480 rerep: inducers of DNA re-replication in SW480 colon cancer cells; SW480 DNA re-replication, Hoechst DNA content imaging, 48 h; Potency, µM (doses to about 46.1 µM), for inactives: at the top dose re-replication activation, usual class: activators; actives 1.8% (n = 340,000); AID 624297; also: % of control where 0% means no effect; nearly all actives have a fitted effect of over 55% in size
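Image-based read-out: total Hoechst fluorescence of nuclei (405 nm excitation, 500-530 nm emission), with hits raising the fraction of high-intensity nuclei. SW480 colon cells incubated 48 hr with compounds at 37 C.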
KB-3-1 cytotox: KB-3-1 parental cell cytotoxicity. KB-3-1 viability, CellTiter-Glo ATP luminescence, 72 h. Potency, µM (doses to about 46.1 µM), actives largely listed as cytotoxic. actives 1.4% (n = 400,000); also: % is scaled to controls: 0 for no effect and ±100 for the full control effect; nearly all actives have a fitted effect of over 60% in size
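72 h, 37 °C compound treatment of KB-3-1 parental cells; CellTiter-Glo added, 10 min, luminescence read. Data corrected against DMSO-only plates and normalized before curve fitting.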
KB-V1 MDR tox: KB-V1 MDR subline cytotoxicity; Potency, µM (titrated, usually from 46.1 µM), actives largely listed as cytotoxic; actives 3.4% (n = 400,000); KB-V1 MDR cells viability, CellTiter-Glo, 72 h; AID 1347076; also: % is scaled to controls: 0 for no effect and ±100 for the full control effect; nearly all actives have a fitted effect of over 60% in size
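Cytotoxicity toward P-gp-expressing KB-V1 cells was determined as loss of CellTiter-Glo luminescence after 72 h at 37 degrees C. Compounds were tested in quantitative HTS format across a concentration range, with curves fitted to normalized data.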
Starred values were filed as active, the others as inactive; i = inactive; ? = inconclusive; / = no result given; [ ] = remark or other dose. Rows were chosen to be rich in hits. Some 8% of all compounds tested hit in one or more screens of this group. Calls follow the shape of the dose curve; as a rule, active = well fitted curve in the direction sought with a large enough effect; inconclusive = small, poorly fitted or top-dose-only effect, or another doubt; inactive = no such curve, though single readings can be large; an effect the other way counts as inactive or inconclusive. Potency is read from the fitted curve at half-maximal effect.

SMILES	HT1080 IDH1KD tx	MCF10A rerep	HT1080NT lethal	SW480 rerep	KB-3-1 cytotox	KB-V1 MDR tox
C=C1C(=O)C=C[C@]2(C)C[C@@H]3OC(=O)[C@](C)(O)[C@H]3C[C@@H]12	?	6.5µM*	?	?	?	?
COc1ccc(NS(=O)(=O)c2ccc3[nH]c(=O)ccc3c2)cc1OC	/	/	/	/	i	?
Cn1c(=O)c2cc(NC(=O)NCc3ccc(F)cc3)ccc2n1C/C=C/c1ccccc1	?	/	?	/	?	i
O=C1CCCC2=C1C(c1ccccc1Cl)N=C(Nc1nc3ccccc3o1)N2 (configuration not stated)	/	/	/	/	i	i
COc1ccc(N(C)S(=O)(=O)c2cccc(C(=O)NCc3ccc(C)cc3)c2)cc1	-11%	8%	-10%	3%	i	6.5µM*
NC(=O)c1oc2ccccc2c1NC(=O)c1ccc([N+](=O)[O-])o1	2.1µM*	?	1.5µM*	?	3.7µM*	7.3µM*
O=C(CSc1nnc(-c2ccc(Cl)cc2)n1Cc1ccco1)Nc1ccc2c(c1)OCCO2	?	?	-23%	1%	i	4.1µM*
COCC(C)Nc1nc(C)c(C(C)=O)s1 (configuration not stated)	2%	-1%	6%	-2%	i	i
CCOC(=O)Nc1ccc2c(c1)C(=NNC(N)=S)c1ccccc1-2	?	?	?	?	?	23µM*
O=C(CC1C(=O)CCCC1=O)c1ccccc1	?	15µM*	?	?	i	i
CC1=NNC(=O)/C1=C\c1cn(-c2ccccc2)nc1-c1ccc(Cl)cc1	5.8µM*	3.7µM*	7.3µM*	12µM*	26µM*	16µM*
O=S(=O)(c1ccc(F)cc1)N(CC(O)Cn1c2ccccc2c2ccccc21)c1ccccc1 (configuration not stated)	/	/	/	/	i	i
COc1cccc(/C=N/Nc2c(Cl)cncc2Cl)c1O	?	?	?	-3%	i	i
COC(=O)c1sc(-c2ccc(C(C)(C)C)cc2)cc1NC(=O)COCC(=O)O	21µM*	21µM*	16µM*	-4%	i	i
O=C(CSc1ccc(-c2ccco2)nn1)c1ccc(F)cc1	-1%	-12%	17%	-5%	i	26µM*
O=C(CCl)NC(Cc1ccccc1)C(=O)OCC(=O)c1ccc(-c2ccccc2)cc1 (configuration not stated)	?	16%	-25%	-3%	i	i
O=C(Nc1ccc(N2CCN(C(=O)c3ccco3)CC2)cc1)c1cc(Br)ccc1Cl	?	?	?	?	?	2.1µM*
CCCCN(CC)S(=O)(=O)c1ccc(C(=O)N=c2sc3cc(NC(C)=O)ccc3n2C)cc1	23%	10µM*	13%	7.3µM*	?	i
COc1ccc(NC2=C(C(C)=O)C(c3ccccc3)C(C(C)=O)C(C)(O)C2)cc1 (configuration not stated)	-18%	9%	-23%	5%	?	i
Cc1cc(C(=O)N/N=C/c2c(C)nn(-c3ccccc3)c2C)n[nH]1	-3%	3%	-11%	-4%	i	i
COc1cccc(/C=N/Nc2cc(N3CCOCC3)ncn2)c1O	5.8µM*	?	?	?	10µM*	i
COC(=O)c1cnc(Nc2nc(C(N)Cc3ccc(OC)cc3)cs2)nc1C(F)(F)F (configuration not stated)	?	/	23µM*	/	i	i
Cc1ccccc1NC(=S)N(CCCN1CCC(C)CC1)Cc1ccco1	-3%	-2%	-1%	4%	i	i
